What all share (details): mRNA level, 48 h; actives raise or lower the signal
Read-out in assay [1]: Heat shock 70 kDa protein 1 (HSPA1A), gene 3303
Kind of assay: LTEA_HepaRG_HSPA1A: Life Technologies and Expression Analysis (LTEA) Assay for Heat shock 70 kDa protein 1 (HSPA1A) using HepaRG (AID 2283502). The method in brief: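 Differentiated human HepaRG cells in serum-free induction medium were exposed in duplicate for 48 h to eight concentrations (top 100 uM, half-log steps, 0.5% DMSO). HSPA1A mRNA was quantified by qRT-PCR, normalized to ACTB, GAPDH and POLR2A, and fitted bidirectionally against DMSO.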

Read-out in assay [2]: Hypoxia-inducible factor 1-alpha (Homo sapiens) (UniProt Q16665)
The assay can be described thus: LTEA_HepaRG_HIF1A: Life Technologies and Expression Analysis (LTEA) Assay for Hypoxia-inducible factor 1 (HIF1A) Trancription factor using HepaRG (AID 2283503). An outline of the steps:
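HepaRG, 48 h exposure, 8-pt half-log series from 100 uM, 0.5% DMSO vehicle, duplicates. Readout: HIF1A transcript by qRT-PCR (Fluidigm array), housekeeping-normalised. Bidirectional curve fit vs DMSO baseline.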

Read-out in assay [3]: 3-Hydroxy-3-Methylglutaryl-CoA Synthase 2 (HMGCS2), HMGCS2 (gene 3158)
The assay can be described thus: LTEA_HepaRG_HMGCS2: Life Technologies and Expression Analysis (LTEA) Assay for 3-Hydroxy-3-Methylglutaryl-CoA Synthase 2 (HMGCS2) using HepaRG (AID 2283504). An outline of the steps:
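HepaRG, plated 48 h then switched to serum-free induction media; cmpd 8-pt, max 100 uM, 1/2-log, 0.5% DMSO, n=2, 48 h. HMGCS2 mRNA by Fluidigm TaqMan qRT-PCR, ACTB/GAPDH/POLR2A norm; bidirectional fit vs DMSO.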

Read-out in the next assay: HGF (gene 3082)
The assay can be described thus: LTEA_HepaRG_HGF: Life Technologies and Expression Analysis (LTEA) Assay for Hepatocyte Growth Facto (HGF) using HepaRG (AID 2283505). The method in brief:
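Read-out is HGF transcript level by qRT-PCR, normalized to three housekeeping genes, fitted bidirectionally against 0.5% DMSO vehicle. Human HepaRG cells received test chemicals for 48 h at up to 100 uM.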

Read-out in assay [4]: Insulin Like Growth Factor 1 (IGF1), IGF1 (gene 3479)
Kind of assay: LTEA_HepaRG_IGF1: Life Technologies and Expression Analysis (LTEA) Assay for Insulin Like Growth Factor 1 (IGF1) using HepaRG (AID 2283506). An outline of the steps:
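Differentiated human HepaRG cells were dosed for 48 h in serum-free induction medium with 0.5% DMSO, eight half-log concentrations up to 100 uM, in duplicate. IGF1 mRNA was quantified by qRT-PCR normalized to ACTB, GAPDH, POLR2A; bidirectional fitting versus DMSO.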

Read-out in assay [5]: Intercellular Adhesion Molecule 1 (ICAM1), ICAM1 (gene 3383)
Kind of assay: LTEA_HepaRG_ICAM1: Life Technologies and Expression Analysis (LTEA) Assay for Intercellular Adhesion Molecule 1 (ICAM1) using HepaRG (AID 2283507). The method in brief:
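Readout is qRT-PCR mRNA level, normalized to three housekeeping genes and fitted bidirectionally against 0.5% DMSO vehicle. Human HepaRG cultures received compound for 48 h, top concentration 100 uM with half-log dilutions.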

Read-out in assay [6]: Insulin-like growth factor-binding protein 1 (IGFBP1), IGFBP1 (gene 3484)
Kind of assay: LTEA_HepaRG_IGFBP1: Life Technologies and Expression Analysis (LTEA) Assay for Insulin-like growth factor-binding protein 1 (IGFBP1) using HepaRG (AID 2283508). The method in brief:
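Thawed HepaRG cells are plated for 48 h, switched to serum-free induction medium, then dosed in duplicate for another 48 h (100 uM top, half-log steps). Lysates in RLT go to qRT-PCR, and gain or loss of signal is fitted relative to vehicle.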

Read-out in assay [7]: Interleukin 6 (IL6), IL6 (gene 3569)
Kind of assay: LTEA_HepaRG_IL6: Life Technologies and Expression Analysis (LTEA) Assay for Interleukin 6 (IL6) using HepaRG (AID 2283509). An outline of the steps:
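Differentiated human HepaRG cells, plated 48 h then switched to serum-free induction medium, were exposed in duplicate for 48 h to eight half-log concentrations up to 100 uM in 0.5% DMSO. IL6 mRNA measured by qRT-PCR, normalized to ACTB/GAPDH/POLR2A.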

Read-out in assay [8]: Interleukin 6 Receptor (IL6R), IL6R (gene 3570)
Kind of assay: LTEA_HepaRG_IL6R: Life Technologies and Expression Analysis (LTEA) Assay for Interleukin 6 Receptor (IL6R) using HepaRG (AID 2283510).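 On AC50: TaqMan qRT-PCR signal normalized to ACTB GAPDH and POLR2A housekeeping genes.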 An outline of the steps:
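Differentiated human HepaRG cells, plated 48 h then switched to serum-free induction medium, were dosed in duplicate for 48 h at eight half-log concentrations up to 100 uM in 0.5% DMSO. IL6R mRNA quantified by qRT-PCR, normalized to ACTB/GAPDH/POLR2A; bidirectional fit versus DMSO.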

Read-out in assay [9]: Potassium channel subfamily K member 1 (KCNK1), KCNK1 (gene 3775)
Kind of assay: LTEA_HepaRG_KCNK1: Life Technologies and Expression Analysis (LTEA) Assay for Potassium channel subfamily K member 1 (KCNK1) using HepaRG (AID 2283511). An outline of the steps: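 Differentiated human HepaRG cells in serum-free induction medium were exposed in duplicate for 48 h to 8 half-log concentrations up to 100 uM in 0.5% DMSO. KCNK1 mRNA was measured by TaqMan qRT-PCR, normalized to ACTB, GAPDH and POLR2A, and fitted bidirectionally versus DMSO.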

Read-out in assay [10]: Keratin 19 (KRT19), KRT19 (gene 3880)
Kind of assay: LTEA_HepaRG_KRT19: Life Technologies and Expression Analysis (LTEA) Assay for Keratin 19 (KRT19) using HepaRG (AID 2283512). The method in brief: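 KRT19 transcript levels, measured by Fluidigm qRT-PCR against three housekeeping genes, are fitted for gain or loss of signal relative to DMSO. Human HepaRG cells receive test chemicals (top 100 uM, half-log steps, 0.5% DMSO) for 48 hours.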

Read-out in assay [11]: JUN Transcription Factor, JUN (gene 3725)
Kind of assay: LTEA_HepaRG_JUN: Life Technologies and Expression Analysis (LTEA) Assay for JUN Transcription Factor using HepaRG (AID 2283513). The method in brief:
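Differentiated HepaRG cells were exposed to chemicals for 48 h in serum-free induction medium, 8 concentrations from 100 uM in half-log steps, 0.5% DMSO vehicle, in duplicate. JUN mRNA was quantified by TaqMan qRT-PCR, normalized to ACTB, GAPDH, POLR2A.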

Read-out in assay [12]: Lipase C (LIPC), LIPC (gene 3990)
The assay can be described thus: LTEA_HepaRG_LIPC: Life Technologies and Expression Analysis (LTEA) Assay for Lipase C (LIPC) using HepaRG (AID 2283514). An outline of the steps:
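Differentiated human HepaRG cells in serum-free induction medium were exposed in duplicate for 48 h to eight concentrations (top 100 uM, half-log steps, 0.5% DMSO). LIPC mRNA was quantified by TaqMan qRT-PCR, normalized to ACTB, GAPDH and POLR2A, with bidirectional fitting versus DMSO.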

Read-out in assay [13]: Lipoprotein lipase (LPL), LPL (gene 4023)
The assay can be described thus: LTEA_HepaRG_LPL: Life Technologies and Expression Analysis (LTEA) Assay for Lipoprotein lipase (LPL) using HepaRG (AID 2283515). An outline of the steps: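 Differentiated human HepaRG cells in serum-free induction medium were exposed in duplicate for 48 h to eight half-log concentrations (top 100 uM) in 0.5% DMSO. LPL mRNA was quantified by TaqMan qRT-PCR, normalized to ACTB, GAPDH and POLR2A.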

Read-out in assay [14]: MicroRNA 122 (MIR122), gene 406906
The assay can be described thus: LTEA_HepaRG_MIR122: Life Technologies and Expression Analysis (LTEA) Assay for MicroRNA 122 (MIR122) using HepaRG (AID 2283516). Further: the transcript read is the microRNA miR-122. The method in brief: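 Differentiated human HepaRG cells were exposed 48 h in serum-free induction medium to eight half-log concentrations (top 100 uM, 0.5% DMSO). Transcript level was measured by TaqMan qRT-PCR, normalized to ACTB, GAPDH and POLR2A, and fitted bidirectionally versus DMSO.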

Read-out in assay [15]: matrix metalloproteinase-10 (MMP10), MMP10 (gene 4319)
Kind of assay: LTEA_HepaRG_MMP10: Life Technologies and Expression Analysis (LTEA) Assay for matrix metalloproteinase-10 (MMP10) using HepaRG (AID 2283517). An outline of the steps: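 HepaRG, collagen I, ~100,000 cells/well; serum-free induction medium; 48 h exposure, duplicate, 8-pt half-log to 100 uM, 0.5% DMSO. Readout: TaqMan qRT-PCR, normalized to ACTB/GAPDH/POLR2A; bidirectional fit vs DMSO.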

Read-out in the next assay: MYC, MYC (gene 4609)
The assay can be described thus: LTEA_HepaRG_MYC: Life Technologies and Expression Analysis (LTEA) Assay for MYC using HepaRG (AID 2283518). The method in brief:
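HepaRG, ~100,000 cells/well, collagen I; 48 h plating; serum-free induction medium; 48 h dosing, duplicate, 100 uM top, half-log, 0.5% DMSO; total RNA → qRT-PCR MYC; gain/loss fit vs DMSO.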

Read-out in assay [16]: matrix metalloproteinase-3 (MMP3), MMP3 (gene 4314)
The assay can be described thus: LTEA_HepaRG_MMP3: Life Technologies and Expression Analysis (LTEA) Assay for matrix metalloproteinase-3 (MMP3) using HepaRG (AID 2283519). The method in brief:
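Differentiated human HepaRG cells, plated 48 h on collagen I, were exposed in duplicate for 48 h in serum-free induction medium to eight half-log concentrations up to 100 uM in 0.5% DMSO. MMP3 mRNA was quantified by TaqMan qRT-PCR, normalised to ACTB, GAPDH and POLR2A.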

Read-out in assay [17]: Paternally Expressed 10 (PEG10), PEG10 (gene 23089)
The assay can be described thus: LTEA_HepaRG_PEG10: Life Technologies and Expression Analysis (LTEA) Assay for Paternally Expressed 10 (PEG10) using HepaRG (AID 2283520). An outline of the steps: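 Differentiated HepaRG cells, plated 48 h then switched to serum-free induction medium, were exposed in duplicate for 48 h to eight half-log concentrations topping at 100 uM in 0.5% DMSO. PEG10 mRNA was quantified by TaqMan qRT-PCR, normalised to ACTB, GAPDH and POLR2A.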

For orientation: AC50 means the concentration giving half of the maximal activity seen.

The source made the active and inactive calls. How the source made its calls: active means hit-call score of the fitted dose curve at least 0.9, where 1 is the maximum; inactive means score below 0.9.

Sequence of Hypoxia-inducible factor 1-alpha (Homo sapiens) (Q16665 whole entry, looked up): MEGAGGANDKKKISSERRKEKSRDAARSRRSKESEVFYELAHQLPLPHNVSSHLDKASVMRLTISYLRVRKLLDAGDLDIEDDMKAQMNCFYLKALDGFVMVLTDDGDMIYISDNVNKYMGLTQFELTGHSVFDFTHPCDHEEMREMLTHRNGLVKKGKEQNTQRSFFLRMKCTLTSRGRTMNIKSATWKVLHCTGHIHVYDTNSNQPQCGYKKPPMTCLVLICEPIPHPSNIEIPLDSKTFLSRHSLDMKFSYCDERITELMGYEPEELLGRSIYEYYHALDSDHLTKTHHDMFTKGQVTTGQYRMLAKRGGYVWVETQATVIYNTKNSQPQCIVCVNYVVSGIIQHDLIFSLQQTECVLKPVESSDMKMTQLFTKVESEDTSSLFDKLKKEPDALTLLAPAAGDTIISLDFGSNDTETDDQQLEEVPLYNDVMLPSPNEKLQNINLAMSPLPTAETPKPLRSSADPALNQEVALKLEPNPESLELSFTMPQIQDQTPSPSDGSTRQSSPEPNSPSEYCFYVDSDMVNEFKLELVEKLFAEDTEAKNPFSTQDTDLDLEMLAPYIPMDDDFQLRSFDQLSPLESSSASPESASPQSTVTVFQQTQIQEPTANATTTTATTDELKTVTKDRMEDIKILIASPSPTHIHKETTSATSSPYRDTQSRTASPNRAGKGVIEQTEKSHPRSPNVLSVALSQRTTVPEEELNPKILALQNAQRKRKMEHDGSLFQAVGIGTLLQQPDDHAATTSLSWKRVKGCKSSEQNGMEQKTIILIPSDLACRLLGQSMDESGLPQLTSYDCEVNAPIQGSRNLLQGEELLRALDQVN

As to `Cc1ccc(-c2c(Cl)nc(C#N)n2S(=O)(=O)N(C)C)cc1`, the call in assay [1], in assay [2], in [5], in assay [8], in assay [11] and in assay [13] was inactive. Moreover, the result in assay [15] and in [16] was inactive. Further, the AC50 in assay [3] is 28.7 µM (active); with HGF (gene 3082), 86 µM (active); in [4], 50 µM (active); in assay [6], 13.6 µM (active); in assay [7] it was 13.2 µM (active); in assay [9], 50 µM (active). In addition, the AC50 in [10] is 22.3 µM (active); in assay [12] it was 50 µM (active); in [14], 10.2 µM (active); with MYC, MYC (gene 4609) it was 13.1 µM (active); in assay [17], 7.7 µM (active).
For the compound `CCCCNC(=O)n1c(NC(=O)OC)nc2ccccc21`, the compound was called inactive (in [1]; in assay [2]; in assay [3]; in the assay with HGF (gene 3082); in assay [4]; in assay [5]). Besides, the compound was classed as inactive in assay [6], in assay [7], in assay [8], in assay [9], in assay [10] and in assay [11]. Moreover, the outcome is “inactive” in [12]; “inactive” in assay [13]; “inactive” in assay [14]; “inactive” in [15]; “inactive” in the assay with MYC, MYC (gene 4609); “inactive” in [16]. Also, the compound was called inactive in assay [17].
Turning to `CC1=C(C(=O)Nc2ccccc2)SCCO1`, the compound was classed as inactive (in [1]; in assay [2]; in the assay with HGF (gene 3082); in assay [4]; in assay [5]; in [6]). Moreover, the outcome is “inactive” in assay [7]; “inactive” in assay [9]; “inactive” in assay [11]; “inactive” in [14]; “inactive” in [15]; “inactive” with MYC, MYC (gene 4609). The result in assay [16] and in assay [17] was inactive. Besides, the AC50 was 71.8 µM (active) in assay [3]; 50 µM (active) in assay [8]; 41.7 µM (active) in assay [10]; 39.5 µM (active) in [12]; 36.5 µM (active) in assay [13].
On to `CCCCC(CC)COC(=O)c1ccccc1C(=O)OCC(CC)CCCC` (stereo unspecified), for which the outcome (in [1]; in assay [2]; in assay [3]; with HGF (gene 3082); in assay [4]; in assay [5]) was inactive. Further, the compound was classed as inactive in [6], in assay [7], in assay [8], in assay [9], in [10] and in assay [11]. For the same compound, the outcome in assay [12] was “inactive”; in assay [13] it was “inactive”; in assay [14], “inactive”; in assay [15], “inactive”; in the assay with MYC, MYC (gene 4609) it was “inactive”; in [16] it was “inactive”. Further, the result in assay [17] was inactive.

The values above are taken from PubChem BioAssay (EPA / NIEHS).
